Assay results taken from PubChem BioAssay AID720690 (Broad Institute, 2013).
Measured potencies and affinities stand elsewhere. The source made the active and inactive calls.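 How the source made its calls: active means every repeat run showing a signal drop whose fitted half-maximal concentration is at most twice the top tested concentration; inconclusive means repeat runs disagree, or flat partial drop, or poor fit; inactive means the rest.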

experiment: HEK293T cytotoxicity, dose response, cytotoxicity control for miR-122 modulator project, cell-based, activator set, cherry-pick (AID 720690); conditions: HEK293T viability, CellTiter-Glo luminescence, 48 h; series mostly up to 26 µM

SMILES | outcome
COc1ccc(C(=O)N2C[C@H]3[C@@H](c4ccccc42)[C@@H](CO)N3C(=O)Cc2ccccn2)cc1 | inactive
CCC(=O)N1[C@H](CN(C)C(C)=O)[C@H](c2ccc(-c3cccnc3)cc2)[C@@H]1CO | inactive
CN(C)CCCNC(=O)C[C@H]1CC[C@H]2[C@H](COc3ccc(NC(=O)NC4CCCC4)cc3C(=O)N2C)O1 | inactive
CNC(=O)C[C@H]1CC[C@H]2[C@@H](COc3ccc(NC(=O)C(C)C)cc3C(=O)N2C)O1 | inactive
CC(C)C#Cc1ccc2c(c1)O[C@H](CN(C)C(=O)c1ccncc1)[C@@H](C)CN([C@@H](C)CO)S2(=O)=O | inactive
COCC(=O)N(C)C[C@@H]1[C@@H](c2ccccc2)[C@H](CO)N1C(=O)Cc1ccncc1 | inactive
COc1ccc(C#Cc2ccc3c(c2)O[C@@H](CN(C)C(=O)CN2CCOCC2)[C@@H](C)CN([C@H](C)CO)S3(=O)=O)cc1 | inactive
CNC(=O)C[C@@H]1CC[C@@H]2[C@@H](COc3ccc(NC(=O)Nc4ccc(F)c(F)c4)cc3C(=O)N2C)O1 | inactive
CCC(=O)N1[C@H](CN(CC)C(=O)c2ccccc2)[C@@H](c2ccccc2)[C@@H]1CO | inactive
COc1cccc(CNC(=O)C[C@@H]2CC[C@@H]3[C@@H](COc4ccc(NC(C)=O)cc4C(=O)N3C)O2)c1 | inactive
COC(=O)C[C@@H]1CC[C@@H]2[C@H](COc3ccc(NC(=O)Nc4cccc(F)c4)cc3C(=O)N2C)O1 | inactive
c1ccc(-n2nnnc2NCCc2c[nH]c3ccccc23)cc1 | inactive
CN1C(=O)c2cc(NC(=O)c3cccs3)ccc2OC[C@H]2O[C@@H](CC(=O)NCCN3CCCCC3)CC[C@H]21 | inactive
Cc1cc(NS(=O)(=O)c2ccc(NC(=O)C(CC(C)C)N3C(=O)c4ccccc4C3=O)cc2)nc(C)n1 (stereo not given) | inactive
C[C@@H]1CN([C@H](C)CO)S(=O)(=O)c2ccc(C3=CCCC3)cc2O[C@@H]1CN(C)C(=O)c1cnccn1 | inactive
C[C@H]1CCCCO[C@@H](CN(C)CC2CCCCC2)[C@@H](C)CN([C@@H](C)CO)C(=O)c2cc(NC(=O)Nc3cccc4ccccc34)ccc2O1 | inactive
C[C@@H]1CN([C@@H](C)CO)S(=O)(=O)c2ccc(-c3ccc(C(=O)N(C)C)cc3)cc2O[C@@H]1CN(C)C(=O)C1CCC1 | inactive
COC(=O)C[C@H]1CC[C@H]2[C@H](COc3ccc(NC(=O)c4cscn4)cc3C(=O)N2C)O1 | inactive
CC(=O)N1[C@H](CO)[C@@H](c2ccccc2)[C@H]1CN(C)C(=O)CN1CCOCC1 | inactive
CC(C)CC#Cc1ccc2c(c1)O[C@H](CN(C)C(=O)c1cnccn1)[C@H](C)CN([C@H](C)CO)S2(=O)=O | inactive

SMILES | outcome
COCCNC(=O)C[C@H]1CC[C@@H]2[C@H](COc3ccc(NC(=O)C4CCOCC4)cc3C(=O)N2C)O1 | inactive
CCNC(=O)Nc1ccc2c(c1)C(=O)N(C)[C@H]1CC[C@H](CC(=O)Nc3cccc(F)c3)O[C@@H]1CO2 | inactive
CCCNC(=O)C[C@H]1CC[C@@H]2[C@H](COc3ccc(NS(=O)(=O)c4ccccc4C)cc3C(=O)N2C)O1 | inactive
CN1C(=O)c2cc(NC(=O)c3cccs3)ccc2OC[C@@H]2O[C@@H](CC(=O)O)CC[C@@H]21 | inactive
Cc1c(CC(=O)NCCCC(=O)O)c(=O)oc2cc3occ(-c4ccccc4)c3cc12 | inactive
CNC(=O)C[C@H]1CC[C@@H]2[C@H](COc3ccc(NC(=O)c4ccc(OC)cc4)cc3C(=O)N2C)O1 | inactive
O=C(N[C@H]1CC[C@H](CCn2cc(C3(O)CCCC3)nn2)O[C@H]1CO)c1ccccc1F | inactive
Cc1ccc(-c2nc(C(Cl)Cl)c3ccccc3n2)cc1 | inactive
C[C@@H]1CN([C@@H](C)CO)C(=O)c2cc(NC(=O)NC3CCCCC3)ccc2O[C@@H]1CN(C)C(=O)Nc1ccc2c(c1)OCO2 | inactive
Cc1ccc(C(=O)n2nc(-c3ccccc3)nc2NCc2ccco2)cc1 | inactive
CN1C(=O)c2cc(NS(=O)(=O)c3cccc(F)c3)ccc2OC[C@H]2O[C@@H](CC(=O)NCCN3CCCCC3)CC[C@H]21 | inactive
Cc1cc(C)n(C(=O)Cn2nc(C)c(Br)c2C)n1 | inactive
O=C(COC(=O)Cc1ccc(S(=O)(=O)N2CCOCC2)s1)Nc1ccc2c(c1)OCO2 | inactive
c1ccc(-c2nnc3n2CCCC3)cc1 | inactive
Cc1nn(C)cc1NC(=O)C[C@@H]1CC[C@@H]2[C@@H](COc3ccc(NC(=O)Nc4cccc(Cl)c4)cc3C(=O)N2C)O1 | inactive
CCC(=O)N(C)C[C@H]1Oc2cc(C#Cc3ccccc3)ccc2S(=O)(=O)N([C@@H](C)CO)C[C@H]1C | inactive
Cc1cc(C)cc(NC(=O)c2ccc(CSc3nnc(C)s3)cc2)c1 | inactive
CN1C(=O)c2cc(NC(=O)Nc3ccc(Cl)cc3)ccc2OC[C@@H]2O[C@@H](CC(=O)NCCN3CCCCC3)CC[C@H]21 | inactive
C[C@@H]1CN([C@H](C)CO)S(=O)(=O)c2ccc(-c3ccccc3)cc2O[C@@H]1CN(C)C(=O)c1ccc2c(c1)OCO2 | inactive
CCS(=O)(=O)Nc1ccc2c(c1)C(=O)N(C)C[C@@H](OC)[C@H](C)CN(CC1CCCC1)[C@H](C)CO2 | inactive
